About 1,200 (1.6%) of roughly 76,000 compounds were called active. Where a call stands in place of a potency, no number is given. Another 4% or so got no clear call; they are omitted. This is one part of a sample in which actives are shown more often than they occur. Calls come from the whole dose curve.
What follows are compounds tested against Atrial natriuretic peptide receptor 1 (Homo sapiens) (UniProt P16066) (assay: Natriuretic polypeptide receptor (hNpr1) antagonism - Primary qHTS). Details: HEK293 hNpr1 GloSensor cGMP, ANP-stimulated luminescence; series mostly up to 46.3 µM.
Chain of Atrial natriuretic peptide receptor 1 (Homo sapiens) (P16066 whole entry, looked up): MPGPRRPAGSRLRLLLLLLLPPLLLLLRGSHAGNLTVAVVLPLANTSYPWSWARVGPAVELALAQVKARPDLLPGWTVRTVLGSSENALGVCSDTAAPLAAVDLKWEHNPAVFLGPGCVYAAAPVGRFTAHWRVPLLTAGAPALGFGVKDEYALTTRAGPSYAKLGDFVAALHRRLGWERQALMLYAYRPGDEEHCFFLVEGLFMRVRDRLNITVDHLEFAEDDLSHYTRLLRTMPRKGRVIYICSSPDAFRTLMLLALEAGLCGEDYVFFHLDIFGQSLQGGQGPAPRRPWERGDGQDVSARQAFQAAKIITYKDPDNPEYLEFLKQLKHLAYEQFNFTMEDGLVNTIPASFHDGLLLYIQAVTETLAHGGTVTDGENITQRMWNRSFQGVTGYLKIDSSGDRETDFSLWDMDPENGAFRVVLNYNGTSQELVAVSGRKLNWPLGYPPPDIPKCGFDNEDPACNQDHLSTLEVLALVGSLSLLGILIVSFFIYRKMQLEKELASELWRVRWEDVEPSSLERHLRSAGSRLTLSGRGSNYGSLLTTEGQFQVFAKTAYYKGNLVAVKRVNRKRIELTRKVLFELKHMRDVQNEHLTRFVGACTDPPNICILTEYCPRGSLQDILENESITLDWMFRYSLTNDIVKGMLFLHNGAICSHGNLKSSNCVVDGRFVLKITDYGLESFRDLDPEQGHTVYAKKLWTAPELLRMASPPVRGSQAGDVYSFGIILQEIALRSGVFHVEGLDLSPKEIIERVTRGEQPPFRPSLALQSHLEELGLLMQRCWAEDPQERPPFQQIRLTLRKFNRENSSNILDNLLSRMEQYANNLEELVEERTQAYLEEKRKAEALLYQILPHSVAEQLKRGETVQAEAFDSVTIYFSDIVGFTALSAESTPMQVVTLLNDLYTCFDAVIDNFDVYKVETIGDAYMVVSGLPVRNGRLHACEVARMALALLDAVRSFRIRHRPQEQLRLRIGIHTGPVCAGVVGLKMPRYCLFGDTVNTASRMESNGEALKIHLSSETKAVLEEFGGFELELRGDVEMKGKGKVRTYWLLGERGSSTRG
Method in brief: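 Compound pre-incubated 30 min at room temperature on GloSensor-loaded HEK293 cells stably carrying hNpr1 and the pGS-40F cGMP biosensor. Stimulation uses hNppA at 0.1 nM final; luminescence is taken at baseline and 20 min post-agonist.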
Note: nearly all actives have a fitted effect of over 60% in size.
Potency is the fitted concentration of half-maximal effect.

Row | SMILES | Potency
1 | CCOc1ccc(CC(=O)N2CCC(Cc3nc(-c4cnccn4)no3)CC2)cc1 | inactive
2 | COc1ccc(CN2C(=O)COC[C@H]2C(=O)Nc2ccc(C(C)C)cc2)c(OC)c1 | inactive
3 | CCCCSc1nc(N)cc(N2CCCC(OCc3cccnc3)C2)n1 (stereo unspecified) | inactive
4 | Cc1cc(C)c(CNC(=O)c2nc(-c3cccc(CO)c3)cc3c2ccn3C)c(=O)[nH]1 | inactive
5 | CCc1nc2c(c(-c3ccc(Cl)cc3)n1)CN(CCC(C)C)CC2 | inactive
6 | Cc1ccc(C2=NC3(CCN(C(=O)c4ccc(C#N)cc4)CC3)ON2)cc1 | inactive
7 | Cc1c[nH]c(CN2CCCC(CCc3ccc(F)cc3F)C2)c(C)c1=O (stereo unspecified) | 2.51 µM (active)
8 | CCOc1ccccc1C(=O)N1CCC(c2n[nH]c(=O)n2-c2ccc(C)cc2)CC1 | inactive
9 | COCCN1CCCCCC(O)c2cc(C(=O)Nc3cccc(OC)c3)ccc21 (stereo unspecified) | inactive
10 | COCC1CN(C2CCC2)CC12CCN(C(=O)CCc1ccccc1)CC2 (stereo unspecified) | inactive
11 | COc1ccc(CN2C=C(C(=O)OCc3nc(C)no3)C(C)=NS2(=O)=O)cc1 | inactive
12 | COc1ccccc1CNC(=O)CN1CCCC(CO)(CC2CC2)C1 (stereo unspecified) | inactive
13 | Cc1ccc(C2Cn3nnc(C(=O)N4CCC(C(=O)Nc5ccc(Cl)cc5)CC4)c3CO2)cc1 (stereo unspecified) | inactive
14 | COCC1CN(Cc2ccc(OC)c(OC)c2Cl)CC12CCNCC2 (stereo unspecified) | inactive
15 | CN(C)c1ccc(C(=O)N2CCN(C(=O)c3nnn4c3COC(c3ccc(Cl)cc3)C4)CC2)cc1 (stereo unspecified) | inactive
16 | Cc1cccc(OCC(=O)N2CCN(c3cc(C(F)(F)F)nc(C)n3)CC2)c1 | inactive
17 | Cc1ccc(C(=O)N2CCN(c3cc(-c4ccc(Cl)cc4)[nH]n3)CC2)c(C)c1 | 6.31 µM (active)
18 | Cc1cccc(CN2CCCCCCNC(=O)[C@@H]3CCC[C@@H]32)c1 | inactive
19 | O=C(NCC1CC1)c1nc2c(o1)CCN(CCc1ccccc1)CC2 | inactive
20 | CCCC(C)C(=O)N1CCCN(C)c2ccccc21 (stereo unspecified) | inactive
21 | O=C1c2cnc(-c3ccc(O)c(F)c3)nc2OCCN1Cc1ccccc1 | inactive
22 | CN(C)C(=O)C1CN(C(=O)Nc2ccc(F)cc2F)CC12CCOCC2 (stereo unspecified) | inactive
23 | CC1(C(=O)NCC2CCCO2)CCCc2cnc(Nc3ccccc3)nc21 (stereo unspecified) | inactive
24 | COc1ccccc1CNC(=O)CCC[C@@H]1[C@H]2CCCN3CCC[C@@H](CN1C(=O)c1ccccc1)[C@@H]23 | inactive

Row | SMILES | Potency
25 | Cc1cc(C(=O)N2CCC3(CC2)CC(C(=O)N2CCOCC2)N(C)C3)nn1C (stereo unspecified) | inactive
26 | COc1cccc(C(=O)N2CCC(Cc3nc(-c4cnccn4)no3)CC2)c1 | inactive
27 | Cc1cccc(C(=O)N2CCC(Oc3ccc(-c4noc(C(C)C)n4)cc3)C2)c1 (stereo unspecified) | 11.2 µM (active)
28 | C1CCC(COCCc2noc(C3CNC3)n2)C1 | 12.6 µM (active)
29 | COc1ccc(-c2cc(N3CCCN(C(=O)c4ccc(C)cc4)CC3)n[nH]2)cc1 | inactive
30 | CN(Cc1csc(-c2ccccc2)n1)c1cc(C2CC(O)C2)nc(N)n1 (stereo unspecified) | 2.51 µM (active)
31 | CCn1nccc1C(=O)N1CCCCCNC(=O)[C@H]2C[C@H](C(=O)N3CCc4ccccc4C3)C[C@H]21 | inactive
32 | CN1CCCC2(CCN(C(=O)c3cccc(N4CCCC4=O)c3)C2)C1=O (stereo unspecified) | inactive
33 | COc1ccc(CN2C(=O)CO[C@H]3CN(C(=O)C4CC4)C[C@H]32)cc1 | inactive
34 | Cc1cccc(C(=O)N2CC(Oc3cccc(-c4nc(-c5ccccc5)no4)c3)C2)c1 | inactive
35 | O=C(NC1CCCC1)N1CCCC(c2noc(COc3ccccc3)n2)C1 (stereo unspecified) | inactive
36 | COc1ccc2[nH]c3c(c2c1)CCNC31CCN(C(=O)c2cc(C)n(C)n2)CC1 | inactive
37 | COc1ccc(-c2nc3c(c(=O)[nH]2)CCN(C(=O)Cc2ccc(OC)c(Cl)c2)C3)cc1 | inactive
38 | COc1ccc(CC(=O)N2CCC(Cc3nc(-c4cnccn4)no3)CC2)cc1Cl | inactive
39 | O=C(c1nc2c(o1)CCN(Cc1ccccc1F)CC2)N1CCOCC1 | inactive
40 | CCCNc1cc(N2CCC(CCC(=O)NCc3ccc(Cl)cc3)CC2)ncn1 | inactive
41 | COc1ccc(CC(=O)N2CCC3(CC2)CC(O)CCO3)cc1OC (stereo unspecified) | inactive
42 | COc1ccccc1C(=O)N1CCC2(CC1)CC(=O)c1ccccc1O2 | inactive
43 | CC(C)(CC(=O)O)CC(=O)N[C@H]1CO[C@H]2[C@@H]1OC[C@@H]2n1nnnc1-c1ccccc1 | inactive
44 | COc1cccc(CN2Cc3nc(-c4cc(F)cc(F)c4)ccc3OCC2=O)c1 | inactive
45 | O=C(c1ccc2cc[nH]c2c1)N1CCC2(CC1)N=C(c1ccc(Cl)cc1)NO2 | 11.2 µM (active)
46 | COc1ccc(-n2nc(C)c([C@@H]3C=C[C@@H](NC(=O)Nc4ccccc4)C3)c2C)cc1 | 14.1 µM (active)
47 | Cc1ncsc1C(=O)N1CCc2c(n(Cc3ccccc3)n(-c3ccccc3)c2=O)C1 | inactive
48 | Cc1ccc(OCc2nc(C3CCN(C(=O)CCc4nc5ccc(Cl)cc5[nH]4)CC3)no2)cc1 | 11.2 µM (active)

Row | SMILES | Potency
49 | COc1ccc(CNC(=O)c2cc3c(s2)CN(C2CC2)C3)cc1OC | inactive
50 | Cc1ccc2nc3n(c2c1)[C@@H](CNC(=O)COc1ccccc1)COC3 | inactive
51 | COc1ccc(C(=O)N2CCCC(Cc3nc(C4CCOCC4)no3)C2)cc1 (stereo unspecified) | inactive
52 | COc1ccc(-c2ncc3c(n2)OCCN(Cc2ccccc2)C3=O)cn1 | inactive
53 | O=C(c1ccccc1)N1CCNc2cnc(Nc3cccc(C(F)(F)F)c3)nc2C1 | 20 µM (active)
54 | CN(C)C(=O)c1n[nH]c2c1CN(C(=O)c1cccc(C(F)(F)F)c1)CC2 | inactive
55 | COc1ccc(-c2noc(CC3CCN(C(=O)Cc4ccc(OC)c(OC)c4)CC3)n2)cc1 | 2.82 µM (active)
56 | O=C(Nc1ccc(C(F)(F)F)cc1)N[C@@H]1C[C@H](CO)[C@@H](O)[C@H]1O | inactive
57 | Cc1ccc(OCc2nc(C3CCN(C(=O)c4noc(C)c4CN4CCCCC4)CC3)no2)cc1 | inactive
58 | CN(C)Cc1cn2c(=O)n(C)cc(-c3cccc(OCc4ccccc4)c3)c2n1 | inactive
59 | Cc1cccc(-c2cc(C3CCN(S(=O)(=O)c4ccc(C#N)cc4)CC3)[nH]n2)c1 | inactive
60 | CS(=O)(=O)N1C[C@H]2CCN(C(=O)c3cc(F)ccc3Cl)C[C@H]21 | inactive
61 | O=C(c1ccoc1)N1CCN(c2cc(-c3ccc(Cl)cc3)[nH]n2)CC1 | inactive
62 | OC1(Cc2cc(-c3ccccc3)no2)CCN(c2ncncn2)CC1 | 3.55 µM (active)
63 | COc1ccccc1-c1onc(C)c1C(=O)NCc1ccc(Cl)cc1 | inactive
64 | COc1ccc(CNC(=O)CN2C(=O)NC3(CCC(C(C)(C)C)CC3)C2=O)cc1OC (stereo unspecified) | inactive
65 | CCOc1ccc(CC(=O)N2CCCC3(C2)Nc2cccnc2NC3=NC2CCCC2)cc1 (stereo unspecified) | inactive
66 | CN1CCCCCC(O)c2cc(C(=O)NCc3ccc(F)cc3)ccc21 (stereo unspecified) | inactive
67 | O=C(NCc1ccc(Cl)cc1)c1cccn2nccc12 | inactive
68 | O=C(c1ccoc1)N1CCOc2ccc(CN3CCc4ccccc4C3)cc2C1 | inactive
69 | Cc1noc(C)c1C(=O)N1CCCC(CCc2ccc(F)cc2F)C1 (stereo unspecified) | inactive
70 | O=C(c1cccc2[nH]ccc12)N1CCC2(CC1)N=C(c1cccc(Br)c1)NO2 | inactive
71 | CN(C)c1cccc(-c2cnc(Nc3cnccn3)c3c2CCO3)c1 | inactive
72 | COCC1CN(C(C)=O)CC12CCN(Cc1ccccc1OC)CC2 (stereo unspecified) | inactive

Row | SMILES | Potency
73 | O=C(Nc1ccc(Oc2ccccc2)cc1)O[C@@H]1CO[C@H]2[C@@H]1OC[C@@H]2NCC1CC1 | inactive
74 | CC(C)(C)C(=O)N1CC[C@@H](CC(=O)O)[C@@H](CCN2CCN(c3cccc(C(F)(F)F)c3)CC2)C1 | inactive
75 | O=c1[nH]c(C2CCN(Cc3ccccc3)CC2)nc2ccc(F)cc12 | inactive
76 | Cc1cc(-c2cn(C)c(=O)n3cc(COc4ccccc4)nc23)ccn1 | 25.1 µM (active)
77 | COCCCNC(=O)c1ccc2c(c1)n(Cc1cccc(OC)c1)c(=O)c1ccnn12 | inactive
78 | COc1ccc(C(=O)N2CCC(Cc3nc(-c4cnccn4)no3)CC2)cc1 | inactive
79 | CCCNc1cc(N2CCC(CCC(=O)Nc3ccc(C)cc3)CC2)ncn1 | inactive
80 | COc1cccc(NC(=O)Cn2c(-c3ccccc3)nc(C)cc2=O)c1 | inactive
81 | COc1ccc(NC(=O)c2ccc3c(c2)N(C(=O)c2ccc(F)cc2)CC3)c(C)c1 | inactive
82 | O=C(Nc1ccc(Oc2ccccc2)cc1)O[C@@H]1CO[C@H]2[C@@H]1OC[C@@H]2NS(=O)(=O)c1cccs1 | 12.6 µM (active)
83 | Cc1ccc2c(c1)nc1n2[C@@H](CNC(=O)c2ccccc2)COC1 | inactive
84 | COc1ccc(C2Cn3nnc(C(=O)N4CCN(C(=O)c5ccc(C)cc5C)CC4)c3CO2)cc1 (stereo unspecified) | 14.1 µM (active)
85 | O=C(c1ccc2c(c1)OCO2)N1CCC2(CC1)CN(c1ccncn1)CC2CO (stereo unspecified) | inactive
86 | COc1cccc(NC(=O)Cn2c(N(C)Cc3ccccc3)nc(C)cc2=O)c1 | 10 µM (active)
87 | Cc1ccc(C2Cn3nnc(C(=O)N4CCN(C(=O)COc5cccc(C)c5)CC4)c3CO2)cc1 (stereo unspecified) | inactive
88 | O=C(CCC[C@H]1NC[C@@H]2C[C@H]1CN(Cc1ccccc1)C2)NCC1CC1 | inactive
89 | CC(C)c1cc(C(=O)N2CCC(n3cc(-c4ccccn4)nn3)CC2)n(C)n1 | 10 µM (active)
90 | Cc1nn2c(c1-c1ccccc1-c1ccccc1)N(C(=O)CN1CCOCC1)CCC2 | inactive
91 | COc1ccc(C(=O)N2CCC3(CC2)OC(=O)N(CC2CC2)C3(C)c2cccnc2)cn1 (stereo unspecified) | inactive
92 | c1ccc(-c2noc(-c3ccccc3OC3CCNC3)n2)cc1 (stereo unspecified) | inactive
93 | O=C(Nc1cccnc1)c1ccc2c(c1)OCCN(c1ccccc1)C2 | inactive
94 | COc1cccc(CNC(=O)Cn2c(N(C)Cc3ccccc3)nc(C)cc2=O)c1OC | 15.8 µM (active)
95 | N#Cc1cccc(CN2CCC(C3=NC(O)c4cc(F)ccc4N3)CC2)c1 (stereo unspecified) | 8.91 µM (active)
96 | Cc1ccc2nc(C3CCCN(Cc4ccc(C#N)cc4)C3)[nH]c(=O)c2c1 (stereo unspecified) | 14.1 µM (active)

Source: PubChem BioAssay AID1347048 (National Center for Advancing Translational Sciences (NCATS), 2019)
